# Assay outcomes: PubChem BioAssay, National Center for Advancing Translational Sciences (NCATS)
# A549 tox = kills or reduces viability of A549 cells in Nrf2 counter-screen. A549 ARE-Fluc cells, CellTiter-Fluor viability, 18-24 h. Potency, µM (series often up to 46 µM), for the others: at the highest dose activity change, negative = cytotoxicity, actives largely listed as inhibitors. 390,000 tested, 0.16% active. AID 504648; note: potency is the fitted concentration of half-maximal effect; % is set by controls: 0 for no effect and ±100 for the full control effect
#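 A549 ARE-Fluc cells in 5% FBS OPTI-MEM, 5000 cells/well, rested 2 h then exposed to compounds in concentration-response for 18-24 h at 37 °C. Viability by CellTiter-Fluor fluorescence (Ex 405/Em 525) after 30 min; luciferase luminescence (BugLite, 15 min, RT) read afterwards.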
# Nrf2 activator = activates Nrf2 signaling | Potency, µM (series often up to 46.1 µM), for the others: top-dose activation, actives largely listed as activators | 410,000 tested, 0.31% active | AREc32 ARE-luciferase reporter (MCF7-derived line), luminescence, 24 h | AID 624171; note: potency is the fitted concentration of half-maximal effect; % of control where 0% means no effect; nearly all actives have a fitted effect of over 65% in size
#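 ARE activation measured as luciferase luminescence (Steady-Glo, 30 min RT) in AREc32_Fluc cells after 24 hr compound exposure at 37 deg C, 5% CO2; cells seeded overnight at 1000/well in OPTI-MEM, 5% FBS.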
# Anesthetic bind = candidate novel general anesthetic via apoferritin binding; P02791; apoferritin/1-aminoanthracene competitive binding, fluorescence; Potency, µM (series often up to 77.5 µM), for inactives: at the top dose activity change, negative = displacement, most hits filed as inhibitors; 350,000 tested, 0.074% active; note: potency is the fitted concentration of half-maximal effect; % is set by controls: 0 for no effect and ±100 for the full control effect; nearly all actives have a fitted effect of over 20% in size
# Target sequence (P02791 2-175 limits assumed): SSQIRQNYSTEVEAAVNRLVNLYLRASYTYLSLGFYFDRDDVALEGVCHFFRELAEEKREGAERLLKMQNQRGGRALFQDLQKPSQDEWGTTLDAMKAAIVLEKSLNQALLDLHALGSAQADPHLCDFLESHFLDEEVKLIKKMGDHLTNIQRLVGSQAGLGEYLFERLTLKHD
#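 Horse-spleen apoferritin (10 uM) in 50% saturated 1-aminoanthracene in PBS was incubated 10 min at room temperature with compound. Fluorescence (ex 380, em 535 nm) was normalized to free and bound 1-AMA, with concentration-response fitted by a four-parameter Hill equation.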
# Nrf2 block = inhibitors of Nrf2 signaling; A549 ARE-Fluc reporter, luciferase luminescence, 18-24 h; Potency, µM (series often up to 46 µM), without a hit: top-dose activity change, negative = inhibition, most hits filed as inhibitors; 360,000 tested, 2.1% active; AID 504444; note: potency is the fitted concentration of half-maximal effect; % is set by controls: 0 for no effect and ±100 for the full control effect; nearly all actives have a fitted effect of over 60% in size
#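 A549 ARE_Fluc cells, 5000/well, 5% FBS OPTI-MEM; compounds in dose-response, 18-24 h at 37 °C/5% CO2; CellTiter-Fluor viability read (Ex 405/Em 525), then BugLite luciferase luminescence = Nrf2 activity.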
# mIDH1 inhibitor = human IDH1 R132H inhibition; Potency, µM (doses to about 76.6 µM), inactives show top-dose activity change, negative = inhibition, actives largely listed as inhibitors; 390,000 tested, 0.093% active; IDH1-R132H enzyme, NADPH consumption, diaphorase/resazurin fluorescence; O75874; AID 602179; note: potency is the fitted concentration of half-maximal effect; % is set by controls: 0 for no effect and ±100 for the full control effect; nearly all actives have a fitted effect of over 65% in size
# Target sequence (O75874 whole entry R132H, stated change not applied): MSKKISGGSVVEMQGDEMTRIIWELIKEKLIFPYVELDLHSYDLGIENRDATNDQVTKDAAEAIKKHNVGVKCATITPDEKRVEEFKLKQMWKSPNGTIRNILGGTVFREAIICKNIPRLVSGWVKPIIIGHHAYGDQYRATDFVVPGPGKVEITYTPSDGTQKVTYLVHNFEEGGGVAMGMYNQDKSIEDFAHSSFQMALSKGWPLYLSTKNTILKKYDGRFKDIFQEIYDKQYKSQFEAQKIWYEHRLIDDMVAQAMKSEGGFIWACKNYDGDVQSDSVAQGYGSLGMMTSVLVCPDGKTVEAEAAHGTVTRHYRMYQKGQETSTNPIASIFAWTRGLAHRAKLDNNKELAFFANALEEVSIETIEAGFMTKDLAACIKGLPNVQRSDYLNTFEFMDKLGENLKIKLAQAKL
#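 IDH1-R132H (0.5 ug/mL) preincubated 30 min with compound, then NADPH (0.016 mM) and alpha-KG (2 mM) added; 80 min at RT, pH 7.5. Remaining NADPH coupled via diaphorase/resazurin to fluorescence (540/590 nm); concentration-response curves normalized to no-enzyme control.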
# Giardia killer = kills Giardia lamblia; Giardia lamblia trophozoite viability; 340,000 tested, 0.15% active; AID 540267; activity change, % at 7.66 µM, hits read low; in the data active = activity change below about -80%; inconclusive = between about -30% and that limit;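 note: parasites exposed to compound for two days anaerobically before the ATP read; % is set by controls: 0 for no effect and ±100 for the full control effect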
#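 Luminescent ATP signal served as the viability read-out, measured 15-30 min after adding ATP detection reagent to trophozoites that had been incubated with compounds for 48 hrs at 37 deg C anaerobically at 100 cells/well.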
# * marks the source's active call; other numbers are inactive results; i = inactive; ? = inconclusive; . = no result shown; [ ] = another dose, or the depositor's remark. Compounds with a hit are over-represented: about 2.3% of the library has one in this group of screens. Unless noted, calls come from the whole dose curve; as a rule, active = well fitted curve in the direction sought with a large enough effect; inconclusive = small, poorly fitted or top-dose-only effect, or another doubt; inactive = no such curve, though single readings can be large; an effect the other way counts as inactive or inconclusive.
SMILES,A549 tox,Nrf2 activator,Anesthetic bind,Nrf2 block,mIDH1 inhibitor,Giardia killer
O=C1C(=O)N(c2ccccn2)C(c2ccc(F)cc2)/C1=C(/O)c1ccc(Br)cc1 (stereo unspecified),-6%,-1%,-4%,8.2µM*,-6%,?
O=C(NNC(=O)C12CC3CC(CC(C3)C1)C2)c1cccc([N+](=O)[O-])c1,-5%,10µM*,-13%,-9%,5%,?
CS(=O)(=O)Nc1ccc(C2=NN(C(=O)c3cccc(F)c3)C(c3cccs3)C2)cc1 (stereo unspecified),?,3%,-1%,18µM*,-6%,11
O=S(=O)(c1ccc(C(F)(F)F)cc1)N1CCN(S(=O)(=O)c2ccc3c(c2)OCCO3)CC1,-3%,.,.,-15%,.,.
CCC(=O)NCCCC[C@H](NC(=O)OCc1ccccc1)C(=O)Nc1ccc2c(C)cc(=O)oc2c1,.,.,-24%,.,.,.
CCOC(=O)/C(=C\c1ccc(Cl)cc1)c1nc2sc(C)c(C)c2c(=O)[nH]1,?,?,-14%,18µM*,-13%,-17
CCc1cccc(C)c1NC(=O)CCCSc1nc2ccccc2s1,0%,3%,-4%,?,-1%,9
COc1ccc2[nH]c(C(=O)N3CCc4ccccc4C3)c(C)c2c1,9%,3%,-13%,18µM*,-8%,4
CNC(=O)C1CCC(Cn2c(=O)c3sccc3n(CC(=O)Nc3ccc(C)cc3C)c2=O)CC1 (stereo unspecified),3%,1%,-3%,?,13%,.
CCOC(=O)c1cccc(NC(=O)[C@H](CSCc2ccccc2)N2Cc3ccccc3C2=O)c1,-11%,0%,42%,-9%,2%,.
CCc1cc2c(NCc3ccco3)ncnc2s1,7%,3.5µM*,-10%,?,4%,16
COCCN1C(=O)CCC1(C)c1nnnn1-c1c(C)cccc1C (stereo unspecified),.,0%,.,.,.,.
Cc1nc2ccccc2n1Cc1ccc(Cl)cc1,9%,4%,-6%,18µM*,0%,-28
CCNc1nc(C#N)nc2c1ncn2-c1cccc(Cl)c1,-15%,.,.,?,.,.
Cc1cc(N2CCN(S(=O)(=O)c3ccccc3)CC2)c2ccccc2n1,-17%,0%,?,21µM*,-3%,14
CC1CCN(C(=O)CN2C(=O)c3cccc4cccc(c34)C2=O)CC1,-2%,11µM*,-3%,2%,1%,-15
O=C(CSc1nc2ccccc2c(=O)[nH]1)Nc1ccc(C(=O)O)cc1,0%,0%,-2%,1%,5%,0
CCOC(=O)C1=C(CN(C)Cc2ccccc2)NC(=O)NC1c1ccc(OC(C)C)cc1 (stereo unspecified),-13%,1%,5%,26µM*,3%,.
Cn1c(SCC(=O)Nc2ccccc2)nc2ccccc2c1=O,0%,0%[9.22 µM],-18%,21µM*,-8%,0
Cc1cc2c(s1)c1cnn(Cc3cc(F)cc(F)c3F)c(=O)c1n2C,-3%,.,.,0%,.,.
NS(=O)(=O)c1ccc(CCNC(=O)CN2CCN(c3ccc(F)cc3)CC2)cc1,-11%,0%,3%,16µM*,6%,6
CCOC(=O)[C@]12CCC=C1N(Cc1ccc(Cl)cc1Cl)C(=O)[C@H](CC(=O)NCc1cccc(C(F)(F)F)c1)C2,.,1%,.,.,.,.
Cc1ccc(S(=O)(=O)N(C)c2ccc(OCC(=O)Nc3nc4ccccc4s3)cc2)cc1,-1%,6%,-9%,21µM*,-3%,10
O=[N+]([O-])c1cccc(-c2noc(-c3ccco3)n2)c1,18%,7.1µM*,3%,?,-2%,-20
C[C@H]1CN([C@@H](C)CO)C(=O)CCCn2nncc2CO[C@H]1CN(C)C(=O)c1ccc2ccn(C)c2c1,.,0%,.,.,-5%,.
SMILES,A549 tox,Nrf2 activator,Anesthetic bind,Nrf2 block,mIDH1 inhibitor,Giardia killer
CCC(O)CNC(=O)NC(=C(Cl)Cl)c1ccc(C)c(F)c1 (stereo unspecified),-14%,?,-4%,18µM*,16%,0
O=C(C1=C[C@@H](c2csc3ccccc23)C[C@@H](OCc2ccc(CO)cc2)O1)N1CCN(Cc2ccccc2)CC1,-15%,6%,-15%,16µM*,0%,-16
COC(=O)c1nc(NC(=O)c2ccccc2Cl)n[nH]1,-2%,-1%,-4%,26µM*,7%,1
O=C(CCCN1C(=O)/C(=C/c2ccccc2Cl)SC1=S)NNC(=O)c1ccccc1,-12%,0%,-8%,21µM*,3%,-12
COc1ccc2sc(N(Cc3cccnc3)C(=O)C3CCCCC3)nc2c1,-24%,0%,?,.,8%,.
Cc1ccccc1NCc1ccccc1O,-7%,1%,18µM*,.,2%,4
COc1ccc(C2Nc3ccccc3C(=O)N2Cc2ccco2)cc1 (stereo unspecified),-6%,.,.,-8%,.,10
CS(=O)(=O)c1ccc(C(O)C(CO)NC(=O)C(Cl)Cl)cc1 (stereo unspecified),.,.,5%,.,.,.
Cc1nc2ccccc2c2oc(C(=O)NCCCN3CCCC(C)C3)cc12 (stereo unspecified),21µM*,8%,-12%,?,3%,-6
O=C(CN(CCc1ccccc1)S(=O)(=O)c1ccc(Br)cc1)NCc1ccc(Cl)cc1,8%,-1%,29%,-11%,0%,.
O=[S+]([O-])(c1ccc2c(c1)OCCO2)N1CCN([S+](=O)([O-])c2ccc(F)cc2Br)CC1,4%,.,.,-11%,.,.
COc1ccccc1CN1COc2ccc3c(C)cc(=O)oc3c2C1,6%,-1%,i,?,-11%,.
CN(C)c1ccc(-c2cc[nH]c(=O)c2N)cc1,-10%,.,.,15%,.,.
Cc1ccc(-c2nnc(Nc3ccc(F)cc3)c3ccccc23)cc1S(=O)(=O)N1CCN(C)CC1,-22%,3%,2%,?,-15%,.
COc1cccc(CN(C)C(=O)c2[nH]c(C)c(C(C)=O)c2C)c1OC,-1%,0%,-14%,23µM*,3%,-10
Cc1ccc2c(c1)-c1nc(-c3ccc4c(c3)NC(=O)CO4)cc(-c3ccc(Cl)cc3)c1CO2,0%,0%,2%,20%,-1%,.
O=C(Nc1nc(-c2cccnc2)cs1)c1cccc([N+](=O)[O-])c1,2%,3%,-4%,?,15%,-2
